Most compounds without a hit are left out; they make up all but 2.6% or so of the library.
hERG WT inh – KCNH2 (human, wildtype) channel inhibition; Q12809; activity change, % at 1.84 µM; 340,000 tested, 0.37% active; U2OS, BacMam KCNH2, thallium flux FluxOr; active compounds read low;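 active means maximum activity change below -70%; inconclusive means maximum activity change between -70% and -50%; inactive means maximum activity change above -50%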; further: on the % scale 0 is the no-effect control and ±100 the full control effect
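U2OS cells were transduced with wild-type KCNH2 virus (2.03 x 10^8 / mL) for 4 h at room temperature, then cultured overnight at 37 C. Thallium flux was read with FluxOr dye. Rate constants were normalized to DMSO controls.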
KCNH2 3.1 inh – blocks the human KCNH2 3.1 channel isoform. 340,000 tested, 0.95% active. activity change, % (tested at about 1.8 µM). U2OS KCNH2 3.1, thallium flux FluxOr; active compounds read low;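 active means maximum activity change below -70%; inconclusive means maximum activity change from -70% to -50%; inactive means maximum activity change above -50%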;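 further: thallium influx rate constant from kinetic fluorescence after stimulation buffer; on the % scale 0 is the no-effect control and ±100 the full control effect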
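Normalized rate constant (relative to positive and negative DMSO controls) derived from a 2 min kinetic fluorescence read after stimulation; U2OS cells expressing the 3.1 isoform via virus at 1.77 x 10^8 /mL.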
TRPV1 potentiator – enhances activation of the human vanilloid receptor TRPV1; Q8NER1; TRPV1-expressing cells, Fluo-8 calcium influx, capsaicin EC20 potentiation; potentiation, % at 8.33 µM; 320,000 tested, 0.02% active; in the data active means potentiation above about 80%; inconclusive means between about 30% and that limit; further: 0% is about no effect
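Cells expressing TRPV1 were dye-loaded with Fluo-8 and read kinetically: 10 s baseline, 3 min after compound (agonist portion), then 2 min after EC20 capsaicin (allosteric enhancer portion). Calcium-bound dye fluorescence at 480/520 nm.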
p53 reactivator – re-activators of mutant p53. H1299 p53-A138V BP100-luciferase reporter, luminescence, 24 h. Potency, µM (doses to about 92.2 µM), for the others: top-dose activity change, positive = activation, usual class: activators. 320,000 tested, 0.063% active; active means well fitted activation curve with a large enough effect; inconclusive means small, poorly fitted or top-dose-only effect; inactive means no such curve, though single readings can be large or run the other way; further: potency means the concentration at half of the fitted maximal effect; % of control where 0% means no effect; nearly all actives have a fitted effect of over 45% in size
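p53-null H1299 cells stably carrying temperature-sensitive p53-A138V and a BP100-luciferase reporter were pinned with compounds (4-point, 1:5 series) and held 24 hrs at 37 deg C. Luminescence was read 10 min after detection reagent.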
TRPV1 agonist – human TRPV1 agonism; Q8NER1; TRPV1-expressing cells, Fluo-8 calcium influx, agonist mode; activation, % at 8.33 µM; 320,000 tested, 0.19% active; in the data active means activation above about 80%; inconclusive means between about 30% and that limit; further: 0% is about no effect
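Fluo-8 calcium influx in TRPV1-expressing cells, kinetic read (ex 480/em 520 nm). Compound added and read 3 min for agonist activity, followed by capsaicin at EC20 final and 2 min further read for enhancement.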
ClpP mod – qHTS Assay for Activators of ClpP; ATP-dependent Clp protease proteolytic subunit (Bacillus subtilis (strain 168)), P80244; purified B. subtilis ClpP, FRET peptide cleavage, 20 min; Potency, µM (top dose mostly 57.5 µM), without a hit: top-dose activity change, negative = active; 340,000 tested, 1.9% active; AID 651965, 2013; active means well fitted falling curve with a large enough effect; inconclusive means small, poorly fitted or top-dose-only effect; inactive means no such curve, though single readings can be large or run the other way; further: potency means the concentration at half of the fitted maximal effect; the source files actives as falling curves though it sought activators and does not explain the sign; nearly all actives have a fitted effect of over 65% in size
Target sequence (P80244 whole entry, looked up): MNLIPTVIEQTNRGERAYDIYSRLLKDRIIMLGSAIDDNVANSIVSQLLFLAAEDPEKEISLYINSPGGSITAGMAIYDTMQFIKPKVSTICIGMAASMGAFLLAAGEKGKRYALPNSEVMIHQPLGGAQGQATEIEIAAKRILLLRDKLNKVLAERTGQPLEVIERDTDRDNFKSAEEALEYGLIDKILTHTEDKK
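Buffer: 100 mM Tris/HCl pH8, 100 mM KCl, 0.05% low protease BSA, 2.5% glycerol, 0.01% Tween-20. ClpP 10 microg/mL final; 20 min RT; delta FRET normalized to ADEP and DMSO controls.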
Numbers without * were called inactive; ! = not active in a repeat.

Cc1cccc(-c2cc(C(=O)Nc3cccnc3)c3ccccc3n2)c1 was read as hERG WT inh 7, KCNH2 3.1 inh 8, TRPV1 potentiator -13, p53 reactivator -26%, TRPV1 agonist 18 and ClpP mod 1%.
Cc1c(O)c2c(c(C(=O)/C=C/c3ccccc3)c1O)OC(C)(C)C=C2 was read as ClpP mod -1%.
`NNc1nc2ccc(F)cc2s1` gave hERG WT inh -14, KCNH2 3.1 inh -19, TRPV1 potentiator -2, p53 reactivator inconclusive, TRPV1 agonist -3 and ClpP mod -1%.
CCOC(=O)Nc1c2ccccc2nc2ccccc12 was read as hERG WT inh -6, KCNH2 3.1 inh 6, TRPV1 potentiator -29, p53 reactivator -1%, TRPV1 agonist inconclusive and ClpP mod 5%.
COc1ccc(NC(=O)CC2C(=O)N(Cc3ccccc3)C(=S)N2CCN2CCOCC2)cc1 (configuration not stated) was read as hERG WT inh -11, KCNH2 3.1 inh -6, TRPV1 potentiator 0, p53 reactivator -2%, TRPV1 agonist -3 and ClpP mod 8.9µM*.
For COc1ccc(N(C)C(=O)CCC(=O)Nc2ccc3nc(N4CCOCC4)cc(C)c3c2)c(OC)c1 the results were hERG WT inh -3, KCNH2 3.1 inh 18, TRPV1 potentiator 6, p53 reactivator 12%, TRPV1 agonist 0 and ClpP mod 28µM*.
`O=C(CNC(=O)c1cccnc1)c1ccc(F)cc1` gave ClpP mod 0%.
`O=Cc1cc([N+](=O)[O-])ccc1N1CCN(Cc2ccc3c(c2)OCO3)CC1` gave hERG WT inh inconclusive, KCNH2 3.1 inh -86*, TRPV1 potentiator 11, p53 reactivator -5% and TRPV1 agonist 2.
`CC(=O)Nc1nnc(SCc2cc(=O)c3cccc(Cl)c3[nH]2)s1` gave ClpP mod 0%.
For C=C1NN(Cc2ccccc2)C(=O)N1c1ccc(OC)cc1 the results were ClpP mod -2%.
COc1ccc(-c2nsc(NC(=O)c3oc4ccc(Cl)cc4c3C)n2)cc1 was read as ClpP mod 2%.
For COc1cc2c(=O)n(Cc3ccccc3Cl)c(=O)n(CC(=O)Nc3ccc(C)c(C)c3)c2cc1OC the results were ClpP mod -7%.
For CCN(CC)C(=O)c1cccc(-c2csc(C(O)c3ccc(F)c(OC)c3)n2)c1 (configuration not stated) the results were ClpP mod 0%.
Screening COCc1cc(C)nc(NCCO)c1C#N returned hERG WT inh 2, KCNH2 3.1 inh 4, TRPV1 potentiator -1, TRPV1 agonist 7 and ClpP mod 32µM*.
Screening O=C1NCCc2c1[nH]c1ccccc21 returned hERG WT inh -1, KCNH2 3.1 inh 17, TRPV1 potentiator 3, p53 reactivator 1%, TRPV1 agonist -1 and ClpP mod 25µM*.
For COc1ccc(S(=O)(=O)N2CCC(C(=O)NC(C)c3ccccc3)CC2)cc1 (configuration not stated) the results were ClpP mod 0%.
CCn1c(CN2CCCCC2)nc2cc(NC(=O)c3cc(OC)c(OC)c(OC)c3)ccc21 was read as ClpP mod -7%.
`O=C(C1COc2ccccc2O1)N1CCN(c2ccccc2)CC1` (configuration not stated) gave hERG WT inh 0, KCNH2 3.1 inh -5, TRPV1 potentiator -22, p53 reactivator 1%, TRPV1 agonist inconclusive and ClpP mod -3%.
`COc1ccc(-c2cc(C(F)(F)F)nc(SCC(=O)NCc3cnn(C)c3C)n2)cc1OC` gave hERG WT inh -174*, KCNH2 3.1 inh 2, TRPV1 potentiator -14, p53 reactivator -9%, TRPV1 agonist inconclusive and ClpP mod 28µM*.
CCN(C[C@H]1N[C@@](C)(C(=O)OC)[C@H]2C(=O)N(C)C(=O)[C@@H]12)C(=O)COc1ccccc1 was read as hERG WT inh -218*, KCNH2 3.1 inh 3, p53 reactivator -1% and ClpP mod -2%.
CCCCNC(=O)C(NC(=O)c1ccc2c(c1)OCO2)C(=O)c1ccccc1 (configuration not stated) was read as ClpP mod 3%.
For CCOc1cc(/C=C(\CC(=O)O)c2nc3ccccc3s2)ccc1OCC(=O)Nc1cccc(C(F)(F)F)c1 the results were hERG WT inh -258*, KCNH2 3.1 inh -26 and ClpP mod -1%.
For CCCCOc1cccc(C(=O)N(Cc2ccc(N(C)C)cc2)C2CCS(=O)(=O)C2)c1 (configuration not stated) the results were ClpP mod -3%.
`COc1nc(NCCO)nc(Nc2ccccc2F)n1` gave hERG WT inh -7, KCNH2 3.1 inh -4, TRPV1 potentiator 110*, p53 reactivator 18% and TRPV1 agonist -3.
`Cc1c(C#N)c(=O)oc2ccc3ccccc3c12` gave hERG WT inh 21, KCNH2 3.1 inh 13, p53 reactivator 0% and ClpP mod 7.9µM*.
COc1ccc(CNC(=O)C2=CC(c3cccc(OC)c3)=NS(=O)(=O)N2C)cc1 was read as ClpP mod -3%.
For CCN1C(=O)CC(Sc2ccccc2C(=O)O)C1=O (configuration not stated) the results were hERG WT inh -19, KCNH2 3.1 inh -104*, TRPV1 potentiator 2, p53 reactivator 5%, TRPV1 agonist 1 and ClpP mod -1%.
`CC(C)CNC(=O)c1c2c(nc3ccccc13)-c1ccccc1CC2` gave hERG WT inh 5, KCNH2 3.1 inh -10, TRPV1 potentiator -16, p53 reactivator 3%, TRPV1 agonist 20 and ClpP mod 28µM*.
Screening CCc1nnc(NC(=O)c2ccc(NS(=O)(=O)c3ccccc3)cc2)s1 returned hERG WT inh -10, KCNH2 3.1 inh 6, TRPV1 potentiator 21, p53 reactivator -3%, TRPV1 agonist -1 and ClpP mod 28µM*!.
Screening COc1ccc(CN2C(=O)c3ccccc3C2c2nnnn2C(C)C)cc1OC (configuration not stated) returned ClpP mod 0%.

Compound activity deposited in PubChem by National Center for Advancing Translational Sciences (NCATS).
